# Experimental data published in the supplement of paper PMC4022240.
# ± gives the standard deviation.
# T1: HaloTag-ATRX ADD domain (163-292)
# T1 chain: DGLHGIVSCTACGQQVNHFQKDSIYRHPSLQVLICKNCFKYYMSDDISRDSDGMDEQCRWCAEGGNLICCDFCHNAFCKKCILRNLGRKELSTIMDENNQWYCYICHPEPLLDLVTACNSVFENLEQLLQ
# What was measured:
# Assay in all cases: peptide microarray binding signal (635 nm), min-max normalized on array (fraction of array maximum); higher = stronger binding
# [1] = molecular target: T1, HaloTag-ATRX ADD domain (163-292)
# Method in brief: (§1)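 Arrays carried histone 13-mer peptide–cellulose conjugates printed in triplicate on nitrocellulose alongside a Cy3 tracer. After overnight blocking at 4°C, they were incubated for 1 h at 4°C with biotin-labelled HaloTag reader fusions (10 nM to 1 μM) plus streptavidin-Alexa Fluor 647, or with rabbit histone antibodies (1:10,000 to 1:2,000) plus anti-rabbit Alexa 647. Scanning on an Axon GenePix 4000B used 635 nm for signal and 532 nm for misprints. The binding signal reported is each triplicate's mean spot intensity after per-library min-max scaling.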
# [2] = molecular target: HaloTag-ING2 PHD (mouse Ing2 200-280)
# Method in brief: as §1
# [3] = molecular target: anti-H3K4me3 antibody ab8580
# Method in brief: as §1
# [4] = molecular target: anti-H3K9me3 antibody ab8898
# Method in brief: as §1
# [5] = peptide region: H3 112-124, peptide modifications: H3K115ac H3K122me1, binder concentration: 1:2,000 dilution
# [6] = peptide region: H3 112-124, peptide modifications: H3K115ac H3K122me1, binder concentration: 1:10,000 dilution
# [7] = peptide region: H3 112-124, peptide modifications: H3K115ac H3K122me3, binder concentration: 1:2,000 dilution
# [8] = peptide region: H3 112-124, peptide modifications: H3K115ac H3K122me3, binder concentration: 1:10,000 dilution
# [9] = peptide region: H3 73-85, peptide modifications: H3K79me3 H3T80ph, binder concentration: 1:2,000 dilution
# [10] = peptide region: H3 73-85, peptide modifications: H3K79me3 H3T80ph, binder concentration: 1:10,000 dilution
# [11] = peptide region: H3 112-124, binder concentration: 1:2,000 dilution
# [12] = peptide region: H3 112-124, binder concentration: 1:10,000 dilution
# [13] = peptide region: H3 112-124, peptide modifications: H3K115ac H3R116me2a, binder concentration: 1:2,000 dilution
# [14] = peptide region: H3 112-124, peptide modifications: H3K115ac H3R116me2a, binder concentration: 1:10,000 dilution
binder,measurement,setting,value
IHAKRVTIMPKDI [H3 112-124 I H A Kac R V T I M P Kme D I],peptide microarray binding signal,"[1]; peptide region: H3 112-124, peptide modifications: H3K115ac H3K122me1, binder concentration: 50 nM",0.00809 ± 8.8e-05
same,peptide microarray binding signal,"[1]; peptide region: H3 112-124, peptide modifications: H3K115ac H3K122me1, binder concentration: 500 nM",0.0164 ± 0.00068
same,peptide microarray binding signal,"[2]; peptide region: H3 112-124, peptide modifications: H3K115ac H3K122me1, binder concentration: 10 nM",0.0183 ± 0.00056
same,peptide microarray binding signal,"[2]; peptide region: H3 112-124, peptide modifications: H3K115ac H3K122me1, binder concentration: 100 nM",0.0281 ± 0.0012
same,peptide microarray binding signal,[3]; [5],0.00164 ± 0.00014
same,peptide microarray binding signal,[3]; [6],0.002054 ± 1.9e-05
same,peptide microarray binding signal,[4]; [5],0.00136 ± 6.1e-05
same,peptide microarray binding signal,[4]; [6],0.00138 ± 1.4e-05
IHAKRVTIMPKDI [H3 112-124 I H A Kac R V T I M P Kme3 D I],peptide microarray binding signal,"[1]; peptide region: H3 112-124, peptide modifications: H3K115ac H3K122me3, binder concentration: 50 nM",0.0118 ± 0.00049
same,peptide microarray binding signal,"[1]; peptide region: H3 112-124, peptide modifications: H3K115ac H3K122me3, binder concentration: 500 nM",0.027 ± 0.0019
same,peptide microarray binding signal,"[2]; peptide region: H3 112-124, peptide modifications: H3K115ac H3K122me3, binder concentration: 10 nM",0.04 ± 0.0046
same,peptide microarray binding signal,"[2]; peptide region: H3 112-124, peptide modifications: H3K115ac H3K122me3, binder concentration: 100 nM",0.0592 ± 0.018
same,peptide microarray binding signal,[3]; [7],0.00634 ± 0.00027
same,peptide microarray binding signal,[3]; [8],0.00679 ± 0.00065
same,peptide microarray binding signal,[4]; [7],0.0228 ± 0.0018
same,peptide microarray binding signal,[4]; [8],0.0104 ± 0.00089
EIAQDFKTDLRFQ [H3 73-85 E I A Q D F Kme3 Tph D L R F Q],peptide microarray binding signal,"[1]; peptide region: H3 73-85, peptide modifications: H3K79me3 H3T80ph, binder concentration: 50 nM",0.001066 ± 5.3e-06
same,peptide microarray binding signal,"[1]; peptide region: H3 73-85, peptide modifications: H3K79me3 H3T80ph, binder concentration: 500 nM",0.0021 ± 0.00018
same,peptide microarray binding signal,"[2]; peptide region: H3 73-85, peptide modifications: H3K79me3 H3T80ph, binder concentration: 10 nM",0.00221 ± 6.6e-05
same,peptide microarray binding signal,"[2]; peptide region: H3 73-85, peptide modifications: H3K79me3 H3T80ph, binder concentration: 100 nM",0.00333 ± 0.0011
same,peptide microarray binding signal,[3]; [9],0.000887 ± 9.8e-05
same,peptide microarray binding signal,[3]; [10],0.00183 ± 0.00035
same,peptide microarray binding signal,[4]; [9],0.0135 ± 0.0079
same,peptide microarray binding signal,[4]; [10],0.00577 ± 0.0016
IHAKRVTIMPKDI [H3 112-124 I H A K R V T I M P K D I],peptide microarray binding signal,"[1]; peptide region: H3 112-124, binder concentration: 50 nM",0.00972 ± 0.00063
same,peptide microarray binding signal,"[1]; peptide region: H3 112-124, binder concentration: 500 nM",0.0345 ± 0.00086
same,peptide microarray binding signal,"[2]; peptide region: H3 112-124, binder concentration: 10 nM",0.0135 ± 0.0014
same,peptide microarray binding signal,"[2]; peptide region: H3 112-124, binder concentration: 100 nM",0.0205 ± 0.0093
same,peptide microarray binding signal,[3]; [11],0.00261 ± 0.00029
same,peptide microarray binding signal,[3]; [12],0.001883 ± 1.8e-05
same,peptide microarray binding signal,[4]; [11],0.00415 ± 0.00045
same,peptide microarray binding signal,[4]; [12],0.00167 ± 2.8e-05
IHAKRVTIMPKDI [H3 112-124 I H A Kac Rme2a V T I M P K D I],peptide microarray binding signal,"[1]; peptide region: H3 112-124, peptide modifications: H3K115ac H3R116me2a, binder concentration: 50 nM",0.00787 ± 0.00018
same,peptide microarray binding signal,"[1]; peptide region: H3 112-124, peptide modifications: H3K115ac H3R116me2a, binder concentration: 500 nM",0.0159 ± 0.00051
same,peptide microarray binding signal,"[2]; peptide region: H3 112-124, peptide modifications: H3K115ac H3R116me2a, binder concentration: 10 nM",0.0239 ± 0.00027
same,peptide microarray binding signal,"[2]; peptide region: H3 112-124, peptide modifications: H3K115ac H3R116me2a, binder concentration: 100 nM",0.0365 ± 0.0046
same,peptide microarray binding signal,[3]; [13],0.00423 ± 0.00017
same,peptide microarray binding signal,[3]; [14],0.00394 ± 0.00014
same,peptide microarray binding signal,[4]; [13],0.00278 ± 0.00019
same,peptide microarray binding signal,[4]; [14],0.00306 ± 0.0002
